In all, about 300,000 compounds went through this assay and about 5,200 (1.7%) were called active.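 Rule for the calls: active = mean replicate activation of at least 50% with a set share of replicates each reaching 50%; inconclusive = only one of those two conditions met; inactive = mean below 50% and too few replicates reaching it.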 This excerpt belongs to a sample that is enriched for actives.

This test is described as follows: HSF-1 response element luciferase induction – NIH3T3-HGL cells, MG132 stress, luminescence, single point, primary screen (AID 504408).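 Note: 0% = median of the neutral control wells and 100% = twice that signal.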 Conditions: NIH3T3-HGL HSF-1 luciferase reporter, MG132, 8 h; at 9 µM; hits give high values; 100% = twice DMSO control signal. Background: Reporter assays use an easily measured gene product as a stand-in for the process of interest.
With `O=C(Nc1cc(S(=O)(=O)N2CCOCC2)ccc1OCC(F)(F)F)c1ccc(N2CCCC2=O)cc1`, the activation was -1.99% (inactive).
Consider `COc1ccc(-n2c(-c3ccc(OC)c(OC)c3)n[nH]c2=S)cc1`, for which the activation is 3.03% (inactive).
Take `O=C(Nc1ccccc1)c1ccc2c(c1)OCCCO2`: the activation is 12.7% (inactive).
The same measure for `Cc1ccc2nc(-c3ccc(SCC(=O)Nc4cc(C)on4)nc3)[nH]c2c1`: 55.5% (active).
As to `COC(=O)c1sccc1NC(=O)c1ccc(Cl)cc1`, the activation was 12.5% (inactive).
As to `CCOC(=O)c1c(-c2ccc(C)cc2)csc1/N=C(\C)C1=C(O)c2ccccc2C1=O`, the activation is 9.57% (inactive).
The same measure for `Cc1ccc(/C=C/C(=O)Nc2ccc([N+](=O)[O-])c(NC(=O)/C=C/c3ccc(C)o3)c2)o1`: 73% (active); for `COc1ccc(CNC(=O)C2CCCC2)cc1`: -6.99% (inactive); for `NS(=O)(=O)c1ccc(CCNC(=O)CN2C(=O)c3ccccc3S2(=O)=O)cc1`: -4.15% (inactive).
Take `Cc1ccc(Cc2nnc(SCC(=O)Nc3ccc(C)cc3C)[nH]c2=O)cc1`: the activation is 0.586% (inactive).
Regarding `CCN(C(=O)COC(=O)/C=C/c1nc2ccccc2s1)C1CCS(=O)(=O)C1` (centres undefined), the activation was 16.8% (inactive).
For `O=C(OCc1ccc(-c2ccccc2)cc1)c1cccc(O)c1` the value was 6.99% (inactive); for `CCOc1cc(C(C(=O)NCC2CCCO2)N(C(=O)Cn2nnc3ccccc32)c2cccc(OC)c2)ccc1O` (centres undefined), -1.11% (inactive).
For `CCOC(=O)N1CCN(Cc2nc3cc(NC(C)=O)ccc3n2C)CC1` the value was -12.5% (inactive); for `CCCCCC(=O)N1CCN(S(=O)(=O)c2ccc3c(c2)OCCCO3)CC1`, -14% (inactive); for `Cc1nn(-c2ccccc2)c(Cl)c1/C=C/C(=O)c1ccc(O)cc1`, 76.9% (active).
For `O=C(Nc1ccc(N2CCCCC2)cc1)c1cc(S(=O)(=O)N2CCOCC2)ccc1F` the value was 12.6% (inactive).
For `O=C(/C=C/c1ccc(OCc2c(F)cccc2Cl)cc1)N1CCOCC1`, the activation was 67.7% (active).
Take `CCCn1c(CCNc2nc(-c3ccc(OC)cc3)cs2)nc2ccccc21`: the activation is 3.73% (inactive).
The same measure for `Cc1ccc(O)c(NC(=O)COc2cc(C)ccc2C)c1`: 76.7% (active).
For `COc1ccccc1OCC(=O)Nc1ccccc1C(=O)NC1CC1` the value was 6.1% (inactive).
For `COc1ccccc1C(=O)NC(CCSC)C(=O)NNC(=O)c1ccccc1C` (centres undefined) the value was -15.3% (inactive).
As for `CCCCN(C(=O)CSCC(=O)Nc1ccc(OC)cc1)c1c(N)n(CCC)c(=O)[nH]c1=O`, the activation is -4.27% (inactive).
For the molecule `CCOc1ccc(CCNC(=O)COC(=O)CCS(=O)(=O)c2ccc(C)cc2)cc1OCC`, the activation is 1.98% (inactive).
